In PubChem BioAssay AID1159580 (chemical genetic matrix, 2015):
The campaign covered roughly 5,500 compounds. About 2,000 (36%) were called active. Inconclusive results (about 18%) are left out. No stated cut-off is given here; in the data, active means normalized growth mostly below about 0.91 (no sharp cut-off); inconclusive means no clear call, values can overlap the other calls; inactive means mostly above about 0.92. This is one part of the list.

Assay: chemical genetic growth profiling, strain panel (AID 1159580);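 further: tested at 20 µM; growth read once vehicle control cultures reached saturation at 30 °C; 1 = growth at the plate median or of vehicle wells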
Settings: S. cerevisiae deletion strains, growth OD
[1] = locus YDL101C, strain DUN1, stronger effect = lower value
[2] = locus YHR030C, strain SLT2, stronger effect = lower value
[3] = locus YMR307W, strain GAS1, stronger effect = lower value

Measured: normalized growth

CSc1c(C#N)c(-c2cccs2)nn1C
inactive: locus YAL013W, strain DEP1, stronger effect = lower value 0.934 | locus YBR229C, strain ROT2, stronger effect = lower value 0.935 | [1] 0.934 | locus YDR150W, strain NUM1, stronger effect = lower value 0.86 | locus YEL061C, strain CIN8, stronger effect = lower value 0.924 | locus YJL187C, strain SWE1, stronger effect = lower value 1.02 | locus YJR043C, strain POL32, stronger effect = lower value 0.978 | locus YLR039C, strain RIC1, stronger effect = lower value 0.87 | locus YLR085C, strain ARP6, stronger effect = lower value 0.784 | locus YLR262C, strain YPT6, stronger effect = lower value 0.879 | locus YML094W, strain GIM5, stronger effect = lower value 0.911 | locus YMR219W, strain ESC1, stronger effect = lower value 0.945 | locus YMR263W, strain SAP30, stronger effect = lower value 0.949 | [3] 0.983 | locus YNL153C, strain GIM3, stronger effect = lower value 0.959 | locus YPL055C, strain LGE1, stronger effect = lower value 0.917 | locus YPL241C, strain CIN2, stronger effect = lower value 0.886
active: locus YGR078C, strain PAC10, stronger effect = lower value 0.913 | [2] 0.505 | locus YHR087W, strain rtc3, stronger effect = lower value 0.898 | locus YJR075W, strain HOC1, stronger effect = lower value 0.89 | locus YLR058C, strain SHM2 (second series), stronger effect = lower value 0.92 | locus YNL298W, strain CLA4 (second series), stronger effect = lower value 0.804 | locus YNL322C, strain KRE1, stronger effect = lower value 0.931 | locus YNR030W, strain Alg12, stronger effect = lower value 0.859 | locus YPR135W, strain CTF4, stronger effect = lower value 0.509

CSc1cc(-c2ccncc2)nc(-c2cccs2)c1
inactive: locus YAR019C, strain CDC15, stronger effect = lower value 0.953 | locus YBL105C, strain PKC1, stronger effect = lower value 0.964 | locus YBR135W, strain CKS1, stronger effect = lower value 0.957 | locus YBR136W, strain MEC1, stronger effect = lower value 0.961 | locus YBR160W, strain CDC28, stronger effect = lower value 0.952 | locus YDL017W, strain CDC7, stronger effect = lower value 0.959 | locus YDL028C, strain MPS1, stronger effect = lower value 0.965 | [1] 0.971 | locus YDL108W, strain KIN28, stronger effect = lower value 0.96 | locus YDL132W, strain cdc53, stronger effect = lower value 0.961 | locus YDL214C, strain PRR2, stronger effect = lower value 0.965 | locus YDR052C, strain DBF4, stronger effect = lower value 0.965 | locus YDR054C, strain cdc34, stronger effect = lower value 0.957 | locus YDR226W, strain ADK1, stronger effect = lower value 0.951 | locus YDR477W, strain SNF1, stronger effect = lower value 0.941 | locus YER123W, strain YCK3, stronger effect = lower value 0.928 | locus YER133W, strain GLC7, stronger effect = lower value 0.927 | locus YFL009W, strain cdc4, stronger effect = lower value 0.975 | locus YFL029C, strain CAK1, stronger effect = lower value 0.952 | locus YFR003C, strain YPI1, stronger effect = lower value 0.96 | locus YFR019W, strain FAB1, stronger effect = lower value 0.965 | locus YFR028C, strain CDC14, stronger effect = lower value 0.952 | locus YGR040W, strain KSS1, stronger effect = lower value 0.928 | locus YGR052W, strain FMP48, stronger effect = lower value 1.05 | locus YGR092W, strain DBF2, stronger effect = lower value 0.89 | [2] 1.03 | locus YHR079C, strain IRE1, stronger effect = lower value 0.953 | locus YHR082C, strain KSP1, stronger effect = lower value 1.02 | locus YHR205W, strain SCH9, stronger effect = lower value 0.997 | locus YIL147C, strain SLN1, stronger effect = lower value 0.962 | locus YJL095W, strain BCK1, stronger effect = lower value 0.982 | locus YJL128C, strain PBS2, stronger effect = lower value 0.963 | locus YJL157C, strain FAR1, stronger effect = lower value 0.938 | locus YJR016C, strain ILV3, stronger effect = lower value 0.985 | locus YJR066W, strain TOR1 (second series), stronger effect = lower value 0.95 | locus YJR066W, strain TOR1, stronger effect = lower value 0.993 | locus YKL048C, strain ELM1, stronger effect = lower value 0.966 | locus YKL067W, strain YNK1, stronger effect = lower value 0.951 | locus YKL101W, strain HSL1, stronger effect = lower value 0.961 | locus YKL193C, strain SDS22, stronger effect = lower value 0.958 | locus YKL203C, strain TOR2, stronger effect = lower value 1 | locus YLR113W, strain HOG1, stronger effect = lower value 0.92 | locus YLR133W, strain CKI1, stronger effect = lower value 0.962 | locus YLR403W, strain SFP1, stronger effect = lower value 1.01 | locus YML070W, strain DAK1, stronger effect = lower value 0.929 | locus YMR001C, strain CDC5, stronger effect = lower value 0.964 | locus YMR205C, strain PFK2 (second series), stronger effect = lower value 0.963 | locus YMR277W, strain FCP1, stronger effect = lower value 0.961 | locus YNL006W, strain LST8, stronger effect = lower value 0.969 | locus YNL020C, strain ARK1, stronger effect = lower value 0.954 | locus YNL161W, strain CBK1, stronger effect = lower value 0.952 | locus YNL183C, strain NPR1, stronger effect = lower value 0.97 | locus YNL207W, strain RIO2, stronger effect = lower value 0.945 | locus YNL222W, strain SSU72, stronger effect = lower value 0.951 | locus YNL307C, strain MCK1 (second series), stronger effect = lower value 0.952 | locus YOL078W, strain AVO1, stronger effect = lower value 0.96 | locus YOL136C, strain PFK27, stronger effect = lower value 0.956 | locus YOR061W, strain CKA2, stronger effect = lower value 0.963 | locus YOR119C, strain RIO1, stronger effect = lower value 0.984 | locus YOR231W, strain MKK1, stronger effect = lower value 0.921 | locus YOR329C, strain SCD5, stronger effect = lower value 0.966 | locus YPL031C, strain PHO85, stronger effect = lower value 0.927 | locus YPL153C, strain RAD53, stronger effect = lower value 0.925 | locus YPL204W, strain HRR25, stronger effect = lower value 0.951 | locus YPL209C, strain IPL1, stronger effect = lower value 0.954 | locus YPL256C, strain CLN2, stronger effect = lower value 0.939 | locus YPR025C, strain CCL1, stronger effect = lower value 0.963 | locus YPR106W, strain ISR1, stronger effect = lower value 0.959 | locus YPR111W, strain DBF20, stronger effect = lower value 0.947 | strain NNK1, stronger effect = lower value 0.965 | strain TSCII, stronger effect = lower value 0.951

NCC(CP(=O)(O)O)c1ccc(Cl)cc1 (stereo not drawn)
inactive: locus YAL040C, strain CLN3, stronger effect = lower value 1.04 | locus YCL061C, strain MRC1 (second series), stronger effect = lower value 0.978 | locus YDR363W, strain ESC2, stronger effect = lower value 0.99 | locus YER002W, strain NOP16, stronger effect = lower value 0.991 | locus YGR229C, strain SMI1, stronger effect = lower value 0.963 | [3] 0.995 | locus YNL128W, strain TEP1, stronger effect = lower value 0.987 | locus YNL175C, strain NOP13, stronger effect = lower value 0.986 | locus YNL197C, strain WHI3, stronger effect = lower value 0.998 | locus YNL224C, strain SQS1, stronger effect = lower value 1 | locus YOR083W, strain WHI5 (second series), stronger effect = lower value 0.98
